# According to paper PMC12136788:
# Numbering of substitutions follows the chain as printed. Over roughly 5,800 sequences, “enrichment r” has its median near 0.54; the highest 2% begin near 16. Shown is part of a subset that was picked to be rich in the highest values.
# B1: chr5:72209348:72209524:+|3pUTR|ENSG00000131711|msi1_unk|total|mutant (ssRNA)
# RNA: GGGAGUUCUACAGUCCGACGAUCUUAUGUCUUAUAAUCCUGCAUCACUUCUAUCCUAUCCAGUCAUAUCUAAUGCCGAAAAUCCGUUUCCAGUGAAAGUAAUAUGCCGUGCUUUUAUGAUAUUUGUGUGCAAUAUCCCCUCUUCAACAGAGGAUUGAGCAUCA
# B2: chr11:101890673:101891278:-|three_prime_utr|ENSG00000187151|control|control|control (ssRNA)
# RNA: GGGAGUUCUACAGUCCGACGAUCGUAAUGCAAGUUCUACAAUGAUAAUAUAUUAAAGAUUUUUAAAAGUUUAUCUUUUCACUUAGUGUUUCAAACAUAUUAGGCAAAAUUUAACUGUAGAUGGCAUUUAGAUGUUAUGAGUUUCAACAGAGGAUUGAGCAUCA
# B3: chr17:61865808:61865921:-|3pUTR|ENSG00000108506|unk|FALSE|unique (ssRNA)
# RNA: GGGAGUUCUACAGUCCGACGAUCUUCUAUGAGAAUGAGUUUGUAGCUGUUUCAAAUCAUGAAGUGCAUAGUAUCACAUGUGAUAGAAUAUUUAUAACUUUUUAUUAGAUGCUUAAUGUUCAAUUAAGUAAUUUUGAUGUGAAACAACAGAGGAUUGAGCAUCA
# B4: chr16:21983864:21984660:-|three_prime_utr|ENSG00000155714|control|control|control (ssRNA)
# RNA: GGGAGUUCUACAGUCCGACGAUCAAAGAAAAUUGAGCUGGCAAAAGAUGAAUCUUUCACAAGCAGUGAUGAUAAUGAAAAUGUAGAUUUAGAUAAAAGACUUCAAUAUUAUAGAUAUCCGUGGUCAACUGUGCAUCACCCUGCCAACAGAGGAUUGAGCAUCA
# B5: chr9:5123879:5124511:-|three_prime_utr|ENSG00000120210|control|control|control (ssRNA)
# RNA: GGGAGUUCUACAGUCCGACGAUCCUGGUAAAUUGGAUUGCCAUAUGCAGAAGAAUGAAACUGGACCCAUAUUUAUCACCAUAUAGAAAAAUUAACUCGAUCGAUUACAGACUUAAAUGUAAGAUCUGAAACUAGAAAAAUACUCAACAGAGGAUUGAGCAUCA
# B6: chr17:37686430:37687371:-|three_prime_utr|ENSG00000275410|control|control|control (ssRNA)
# RNA: GGGAGUUCUACAGUCCGACGAUCUGCAAUUUCCCCUCUGUGUCCUCUCCCCUCUGCCCUGUAUAUAAUACUAAAGUGUCUAUUAGUUUUCUUUGUAAAGGUCAGAGUCAAAAUUUCAAAAGUGAUCUGUCCCCUCUCCCCUCACAACAGAGGAUUGAGCAUCA
# B7: chr5:24509697:24509799:-|CDS|ENSG00000040731|unk|FALSE|unique (ssRNA)
# RNA: GGGAGUUCUACAGUCCGACGAUCACUCGACUAUGAGAGCCGAAGACUUUAUACUCUGAAAGUCGAAGCAGAAAACACCCAUGUAGAUCCCCGUUUUUAUUACCUAGGACCAUUUAAAGAUACUACCAUAGUGAAAAUCUCUAUCAACAGAGGAUUGAGCAUCA
# B8: chr15:49134392:49134529:-|CDS|ENSG00000166200|unk|FALSE|unique (ssRNA)
# RNA: GGGAGUUCUACAGUCCGACGAUCAUAUUUGCUUUCCUAGACUGAUGAUGGAGAAGAUGAUCUGAAAAAAGGUACACAGUUAUUAGAAAUAUAUGCUUUGGAAAUUCAAAUGUACACAGCACAGAAAAAUAACAAAAAACUUAACAACAGAGGAUUGAGCAUCA
# B9: chr2:99394746:99394872:+|CDS|ENSG00000158417|unk|FALSE|unique (ssRNA)
# RNA: GGGAGUUCUACAGUCCGACGAUCGAUGUGAGAAUUGAACGAGAUGCACAAGAAAUGGCUGAUAGUUUAGGAGUUAGAAUUUUUAGUGCAGAAAUUAUUUAUCAUUUAUUUGAUGCCUUUACAAAAUAUAGACAAGACUACAAGCAACAGAGGAUUGAGCAUCA
# B10: chr5:72209348:72209524:+|3pUTR|ENSG00000131711|msi1_unk|FALSE|overlapping (ssRNA)
# RNA: B1 RNA with C75U, C76A, C83U, C84A, C106U, C107A
# B11: chr2:99394746:99394872:+|CDS|ENSG00000158417|unk|total|mutant (ssRNA)
# RNA: B9 RNA with U62C, A63C, U67C, A68C, U74C, A75C, U83C, A84C, U128C, A129C
# B12: ENSG00000176244:stop:overlap|stop_codon|ENSG00000176244|stop_codon|NA|stop_codon (ssRNA)
# RNA: GGGAGUUCUACAGUCCGACGAUCAAGAUGCGACGAGUGCCUAUAUUUCUAAAGCAAAGGAGCUGAUAGAAAAAUACGGAAUUUAGAAUACAGCAUAUGAGGAAUUUUUCCUUUUGAAGACUUCCAAAUGCUAUCAUGACCUAACAACAGAGGAUUGAGCAUCA
# B13: chr11:118751385:118751486:-|3pUTR|ENSG00000110367|msi1|FALSE|unique (ssRNA)
# RNA: GGGAGUUCUACAGUCCGACGAUCUUGAAGUCUCUUCCCUUUCUACCCAGUACUCGAGCCCAGGGCUAGAAGUUGAAACUCACUAGUAAUGUUAAACACCAUUUUUUUUUUCUUUUUGGGGAGGAGUUGAUAUGCAACUGCAGUCAACAGAGGAUUGAGCAUCA
# B14: chr4:173322470:173322571:+|3pUTR|ENSG00000109586|msi1|total|mutant (ssRNA)
# RNA: GGGAGUUCUACAGUCCGACGAUCUGCCGCAUUCACUCCCUUACCUACUGGCAUUCCCAGUGCCCUCUGUCCAUACCUACUUCCCGGAUUGCAAAGGAGUCUUCCAACCCGAGAAAAAUUGUCCACUGACAUUUGGGAUUUACUCAACAGAGGAUUGAGCAUCA
# B15: chr8:7990417:7990620:-|CDS|ENSG00000205989|control|control|control (ssRNA)
# RNA: GGGAGUUCUACAGUCCGACGAUCGAUGUCUGCAACAUAGUAGAAGAUCAAAUUGGUGCCUGCCGAAGAAGGAUGAAGUGCUGUAGAGCAUGGUGGAUUUUAAUGCCAAUUCCAACACCACUUAUCAUGUCAGAUUAUCAAGAACAACAGAGGAUUGAGCAUCA
# B16: chr20:37241422:37241523:+|3pUTR|ENSG00000118705|msi1_unk|FALSE|overlapping (ssRNA)
# RNA: GGGAGUUCUACAGUCCGACGAUCGUAUGAGAAGAAAAAUGGAAAAAAAAAACUUUAUUUAAAAAAGAAAAAAGUCCAGAUUGUAGUUAUACUUUUGCUUGUUUUUCAGUUUCCCCAACACACAGCAGAUACCUGGUGAGCUCACAACAGAGGAUUGAGCAUCA
# B17: chr8:80500255:80500365:+|CDS|ENSG00000205189|unk|total|mutant (ssRNA)
# RNA: GGGAGUUCUACAGUCCGACGAUCGAAAAACCAAACUACAAAAAGAUUUAUUUAUAAUAUUCCACCUAAUAAUGAAACGAAUUCCGAAGAUUGCUCAGUAAUGCAGCCACCUGUUGCCUAUCCAGAAGAAAAUACACUACUCAUCAACAGAGGAUUGAGCAUCA
# B18: chr2:30158716:30158817:+|CDS|ENSG00000119801|msi1|total|mutant (ssRNA)
# RNA: GGGAGUUCUACAGUCCGACGAUCGUUUGCCACUGAAGACAGCCAGCGAUAUAAGGAAGGCCGCGUGAUCCUGGAACGUGCUCCCGUUCGAGAGAGUGAGGGCUUUGAGGAGCAUGUACCAUCUGAUAACUCUUGAAGAUACAGCAACAGAGGAUUGAGCAUCA
# B19: chr5:115137525:115137627:-|CDS|ENSG00000152503|unk|FALSE|unique (ssRNA)
# RNA: GGGAGUUCUACAGUCCGACGAUCUUUAGCAGAAGAGGCUAUUCUUUGUUUUAUCUUAGUGUAAUGGAGAUACUGUUUUUUCUUAGUGUAAUGGAGAGAGGGCUAAAGAAGAAGCAAUUACACAUUUUGAAAAGCUCUUUGAAGCAACAGAGGAUUGAGCAUCA
# B20: ENSG00000115904:stop:overlap|stop_codon|ENSG00000115904|stop_codon|NA|stop_codon (ssRNA)
# RNA: GGGAGUUCUACAGUCCGACGAUCUUUUGCAACGAAUGGAAGAAUUUAUUGGAACAGUAAGAGAGCUGUACAGCCAUCAGAAUUAGUUGGAAGUGUGUGGACAAAAGAAGACAAAGAAAUUAACUCUCCUAAUCUUCUGAAAAUCAACAGAGGAUUGAGCAUCA
# B21: chr5:52955293:52955406:+|3pUTR|ENSG00000213949|unk|FALSE|unique (ssRNA)
# RNA: GGGAGUUCUACAGUCCGACGAUCUACCAACCAGUGUGAGCUGACUUCAGCACACCACUGAGACAGAUUACACGAUAGACAGAUAGAUAGAUAGAUAGAUAGAUAGAUAGAUAGAUAGAUAGAUAGAUAUUGAUAGAGAACAUGCAACAGAGGAUUGAGCAUCA
# B22: chr15:56434137:56434395:-|CDS|ENSG00000138587|control|control|control (ssRNA)
# RNA: GGGAGUUCUACAGUCCGACGAUCAGAGGAAGAGGAGAACUUUAGAAAAACUAUGCUAGCUAAAUUUGCUGAGGAUGAUCGAAUAGAAUUAAUGAAUGCUCAGAAACAAAGAAUGAAGCAGCUGGAACACAGGAGGGCUGUGGACAACAGAGGAUUGAGCAUCA
# B23: chr12:122341087:122341188:-|CDS|ENSG00000130779|unk|total|mutant (ssRNA)
# RNA: GGGAGUUCUACAGUCCGACGAUCAGAAUUUGCUGAACUAAAAACACAAACCGAGAAAAUGAGACCCGAUUACCAACACGAAACCGAAAAUUUGCAGAAUCAACAAGACUCUGAACGGGCUGCCCAUGCUAAAGAGAUGGAAGCCAACAGAGGAUUGAGCAUCA
# B24: chr5:52955293:52955406:+|3pUTR|ENSG00000213949|unk|total|mutant (ssRNA)
# RNA: GGGAGUUCUACAGUCCGACGAUCUACCAACCAGUGUGAGCUGACUUCAGCACACCACUGAGACAGAUUACACGACCGACAGACCGACCGACCGACCGACCGACCGACCGACCGACCGACCGACCGAUAUUGACCGAGAACAUGCAACAGAGGAUUGAGCAUCA
# B25: chr12:122341087:122341188:-|CDS|ENSG00000130779|unk|FALSE|bound_elsewhere (ssRNA)
# RNA: B23 RNA with C50U, C51A, C65U, C66A, C83U, C84A
# B26: ENSG00000136451:be:win_1001|CDS|ENSG00000136451|bound_else_gene|NA|bound_elsewhere_windowed (ssRNA)
# RNA: GGGAGUUCUACAGUCCGACGAUCACCAAAAGCAGCAGCAGCAGCAGCAGCAGCAGCAGCAGCAGCAGCAACAACAACAACAACAACAUGUGACAAGCUGGCCAGGGAAGCAAGUAGAAACACUGAGACUGUGGGAAGAAGCUGCAACAGAGGAUUGAGCAUCA
# Target: MSI1 full-length (mouse, UniProt Q61474 1-362)
# Assay: nsRBNS (natural sequence RNA bind-n-seq); RBNS binding buffer (assumed for nsRBNS): 25 mM Tris pH 7.5, 150 mM KCl, 3 mM MgCl2, 0.01% Triton X-100, 500 ug/ml BSA, 20 U/ml SUPERase-In, 4 C; UNK is unkempt and MSI1 is Musashi-1; names of the RNAs are library labels; protein concentration not given here; high values mean tight binding
# Sequence of MSI1 full-length (Q61474 whole entry): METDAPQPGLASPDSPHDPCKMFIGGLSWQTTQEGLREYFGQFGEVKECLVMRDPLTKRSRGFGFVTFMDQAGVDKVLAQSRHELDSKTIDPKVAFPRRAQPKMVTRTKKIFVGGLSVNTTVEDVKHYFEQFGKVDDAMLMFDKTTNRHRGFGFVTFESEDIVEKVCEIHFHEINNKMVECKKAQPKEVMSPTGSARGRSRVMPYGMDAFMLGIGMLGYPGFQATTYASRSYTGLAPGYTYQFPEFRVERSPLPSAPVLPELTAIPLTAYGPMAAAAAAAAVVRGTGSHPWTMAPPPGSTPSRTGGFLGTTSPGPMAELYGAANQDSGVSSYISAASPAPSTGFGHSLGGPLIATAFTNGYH
row,Binder,binding signal
1,B1,0.64 enrichment R
2,B2,3.72 enrichment R
3,B3,5.16 enrichment R
4,B4,43.6 enrichment R
5,B5,19.7 enrichment R
6,B6,0.979 enrichment R
7,B7,3.85 enrichment R
8,B8,0.819 enrichment R
9,B9,35 enrichment R
10,B10,22.2 enrichment R
11,B11,0.374 enrichment R
12,B12,0.512 enrichment R
13,B13,1.4 enrichment R
14,B14,0.767 enrichment R
15,B15,0.446 enrichment R
16,B16,1.41 enrichment R
17,B17,3.62 enrichment R
18,B18,0.472 enrichment R
19,B19,2.18 enrichment R
20,B20,1.25 enrichment R
21,B21,67 enrichment R
22,B22,3.42 enrichment R
23,B23,0.402 enrichment R
24,B24,0.369 enrichment R
25,B25,16.5 enrichment R
26,B26,0.597 enrichment R
